From PubChem BioAssay (Tox21)
Records with an inconclusive call do not appear. Calls of active or inactive are those of the source. Calls come from the whole dose curve; as a rule, active = well fitted curve in the direction sought with a large enough effect in the repeat runs; inconclusive = weak or mixed curves; inactive = no such curve, though single readings can be large; an effect the other way counts as inactive or inconclusive.

Tests used:
[1] = A CellTox Green Cytotoxicity Assay to monitor cytotoxicity in HepG2 cells - 0 hour (AID 1224882); note: nearly all actives have a fitted effect of over 35% in size
Method in brief: (§1)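 Using 1536-well format, dye-containing HepG2 suspension was seeded, allowed 5 h at 37 C/5% CO2, dosed by pintool with compounds, positive and negative controls, and imaged for fluorescence across 40 h.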

[2] = A CellTox Green Cytotoxicity Assay to monitor cytotoxicity in HepG2 cells - 32 hour (AID 1224883); note: nearly all actives have a fitted effect of over 50% in size; note: potency is the fitted concentration of half-maximal effect
Method in brief: as §1

[3] = A CellTox Green Cytotoxicity Assay to monitor cytotoxicity in HEK293 cells - 8 hour (AID 1224884); note: nearly all actives have a fitted effect of over 35% in size
Method in brief: (§2)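 Fluorescence intensity, read at 0, 8, 16, 24, 32 and 40 h of compound treatment, reflected dye binding to DNA of dead HEK293 cells; compounds (23 nL, DMSO) were added 5 h after plating cells with reagent.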

[4] = qHTS RealTime-Glo MT Cell Viability Assay in HepG2 cells - 16 hour (AID 1224885); note: nearly all actives have a fitted effect of over 50% in size; note: potency is the fitted concentration of half-maximal effect
Method in brief: (§3)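 HepG2 cells were seeded at 600 cells/well together with NanoLuc luciferase and a cell-permeant prosubstrate, preincubated 5 h at 37 C/5% CO2, then pin-dosed with compounds in DMSO. Nonlytic luminescence from viable cells was read at each time point.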

[5] = qHTS RealTime-Glo MT Cell Viability Assay in HEK293 cells - 24 hour (AID 1224886); note: nearly all actives have a fitted effect of over 50% in size; note: potency is the fitted concentration of half-maximal effect
Method in brief: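 HEK293 cells were seeded at 600 cells/well together with NanoLuc luciferase and cell-permeant prosubstrate, preincubated 5 h at 37 C/5% CO2, then given compound in DMSO by pintool. Luminescence from viable-cell prosubstrate reduction was read repeatedly over 40 h.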

[6] = qHTS RealTime-Glo MT Cell Viability Assay in HEK293 cells - 8 hour (AID 1224887); note: nearly all actives have a fitted effect of over 50% in size; note: potency is the fitted concentration of half-maximal effect
Method in brief: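 Viable HEK293 cells reduce a cell-permeant prosubstrate; the product diffuses out and is consumed by NanoLuc in the medium to give light. Compounds went in after a 5 h incubation and plates were read over the treatment course.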

[7] = A CellTox Green Cytotoxicity Assay to monitor cytotoxicity in HEK293 cells - 16 hour (AID 1224888); note: nearly all actives have a fitted effect of over 35% in size; note: potency is the fitted concentration of half-maximal effect
Method in brief: as §2

[8] = qHTS RealTime-Glo MT Cell Viability Assay in HepG2 cells - 0 hour (AID 1224889); note: nearly all actives have a fitted effect of over 50% in size; note: potency is the fitted concentration of half-maximal effect
Method in brief: as §3

[9] = A CellTox Green Cytotoxicity Assay to monitor cytotoxicity in HepG2 cells - 8 hour (AID 1224890); note: nearly all actives have a fitted effect of over 45% in size; note: potency is the fitted concentration of half-maximal effect
Method in brief: as §1

[10] = A CellTox Green Cytotoxicity Assay to monitor cytotoxicity in HEK293 cells - 32 hour (AID 1224881); note: nearly all actives have a fitted effect of over 40% in size; note: potency is the fitted concentration of half-maximal effect
Method in brief: as §2

Measured: Potency

O=C1NC(=O)c2cccc3cccc1c23
inactive: [1] | [2] | [3] | [4] | [5] | [6] | [7] | [8] | [9]

CCC(CO)(CO)CO
inactive: [10] | [1] | [2] | [4] | [5] | [6] | [7] | [8] | [9]

CN1C(CSCC(F)(F)F)Nc2cc(Cl)c(S(N)(=O)=O)cc2S1(=O)=O (stereo not drawn)
active: [5] 16.9 µM | [6] 19 µM
inactive: [1] | [2] | [3] | [4] | [7] | [8] | [9]

CCCCCCCC/C=C\CCCCCCCC(=O)OCCO
inactive: [10] | [1] | [2] | [4] | [5] | [7] | [9]
active: [6] 57.8 µM

CCCCCCC(CO)CCCC (stereo not drawn)
inactive: [10] | [1] | [3] | [4] | [5] | [6] | [7] | [8] | [9]

O=C(NC(Cc1cc(=O)[nH]c2ccccc12)C(=O)O)c1ccc(Cl)cc1 (stereo not drawn)
inactive: [10] | [1] | [2] | [4] | [5] | [6] | [7] | [8] | [9]

O=S(=O)(O)CO
inactive: [1] | [2] | [3] | [4] | [5] | [6] | [7] | [8] | [9]

COc1ccc(-n2nc(C(F)F)cc2-c2ccc(S(C)=O)cc2)cc1 (stereo not drawn)
inactive: [10] | [1] | [4] | [5] | [6] | [7] | [8] | [9]

NC(=O)CCCCC(N)=O
inactive: [1] | [2] | [3] | [4] | [5] | [6] | [7] | [8] | [9]

CC[C@@H](CO)NCCN[C@@H](CC)CO
inactive: [10] | [1] | [2] | [4] | [5] | [6] | [7] | [8] | [9]

Oc1ccc2c(c1)Cc1ccccc1-2
inactive: [10] | [1] | [4] | [7] | [8]
active: [5] 19.5 µM | [6] 21.9 µM

CC(C)(C)C1(CCc2ccc(Cl)cc2)CO1 (stereo not drawn)
inactive: [1] | [3] | [4] | [5] | [6] | [7] | [8] | [9]
active: [10] 21.9 µM

O[C@@H](CNC[C@H](O)[C@H]1CCc2cc(F)ccc2O1)[C@@H]1CCc2cc(F)ccc2O1
active: [10] 26.8 µM | [2] 10.7 µM | [4] 21.3 µM | [5] 19 µM | [6] 21.3 µM | [7] 26.8 µM | [9] 23.9 µM
inactive: [1]

O=C1[C@@H]2[C@H]3CC[C@H](C3)[C@@H]2C(=O)N1CCCCN1CCN(c2ncccn2)CC1
inactive: [10] | [1] | [4] | [5] | [6] | [7] | [8]

Nc1cccc2c(N)cccc12
inactive: [10] | [1] | [3] | [6] | [7] | [8] | [9]

ClC1=C(Cl)C1(Cl)Cl
inactive: [1] | [2] | [3] | [4] | [5] | [6] | [7] | [8] | [9]

COC(CC(C)CCCC(C)(C)O)OC (stereo not drawn)
inactive: [1] | [2] | [3] | [4] | [5] | [6] | [7] | [8] | [9]

CN1CCCN(C(c2ccccc2)c2ccc(Cl)cc2)CC1 (stereo not drawn)
active: [10] 26.8 µM | [2] 21.3 µM
inactive: [1] | [6] | [7] | [9]

N[C@@H](Cc1cc(I)c(O)c(I)c1)C(=O)O
inactive: [1] | [2] | [3] | [4] | [5] | [6] | [7] | [8] | [9]

COC(OC)OC
inactive: [1] | [2] | [3] | [4] | [5] | [6] | [7] | [8] | [9]

Cc1ccc2c(c1)CCCN2
inactive: [1] | [2] | [3] | [4] | [5] | [6] | [7] | [8] | [9]

O=C(O)CO
inactive: [10] | [1] | [3] | [4] | [5] | [6] | [7] | [8] | [9]

CCOC(=O)c1ccc(NC(=O)CN2CCCCC2)cc1
inactive: [1] | [2] | [4] | [5] | [6] | [7] | [8] | [9]

C[C@@H]1[C@H](O)[C@@H](C)/C=C/C=C\C=C\C=C\C=C\C=C\C=C\[C@H](O[C@@H]2O[C@H](C)[C@@H](O)[C@H](N)[C@@H]2O)C[C@@H]2O[C@](O)(C[C@@H](O)C[C@@H](O)[C@H](O)CC[C@@H](O)C[C@@H](O)CC(=O)O[C@H]1C)C[C@H](O)[C@H]2C(=O)O (stereo in doubt)
inactive: [1] | [3] | [4] | [5] | [6] | [7] | [8] | [9]

CC(=O)NNC(C)=O
inactive: [1] | [2] | [3] | [4] | [5] | [6] | [7] | [8] | [9]

Cc1c(C2(c3cc(Br)c(O)c(Br)c3C)OS(=O)(=O)c3ccccc32)cc(Br)c(O)c1Br
inactive: [1] | [2] | [3] | [4] | [5] | [7]
active: [8] 13.4 µM
